In test [1] the test system is TRPC4 beta (transient receptor potential cation channel C4), mouse. Put plainly: activators of mouse TRPC4 channel, confirmation, cell-based, Fluo4 calcium, HEK293 TRPC4beta/mu-opioid, duplicates, 10 µM (AID 2426;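 active = fluorescence ratio normalized to control raised more than 50% in primary screen plus both repeat runs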). As to conditions: Fluo4 calcium fluorescence, at 10 µM; hits give high values.
In test [2] the test system is transient receptor potential cation channel C4 beta (TRPC4), mouse. In words: activators of mouse TRPC4 channel, confirmation, cell-based, second round, Fluo4, HEK293 TRPC4beta/mu-opioid, 1 µM (AID 2461;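 active = primary screen active and over 50% activation in each of two duplicate runs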). As to conditions: Fluo4 calcium fluorescence, at 1 µM; hits give high values.
In test [3] the test system is TRPC4 (transient receptor potential cation channel C4 beta), mouse. Put plainly: positive allosteric modulators of mouse TRPC4, confirmation, cell-based, second round, Fluo-4, HEK293 TRPC4beta/mu-opioid, 1 µM (AID 2554;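 active = primary screen hit whose fluorescence ratio, in both repeats, exceeds the weak agonist control mean by 3 SD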). The settings on record: DAMGO EC20, Fluo-4 calcium flux, at 1 µM; hits give high values.
Test [4] deals with TRPC4 beta (transient receptor potential cation channel C4), mouse. In words: positive allosteric modulators of mouse TRPC4, confirmation, cell-based, Fluo-4, HEK293 TRPC4beta/mu-opioid (AID 2555;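 active = primary screen hit whose calcium fluorescence ratio, in both repeats, exceeds the weak agonist control mean by 3 SD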). As to conditions: DAMGO EC20, Fluo-4 calcium flux, at 10 µM; hits give high values. In general terms: A change in cytosolic calcium serves as a functional read-out for many receptors and channels.

Test [5] concerns the target Short transient receptor potential channel 4 (Mus musculus) (UniProt Q9QUQ5). In words: inhibitors of mouse TRPC4 channel, confirmation, cell-based, Fluo4, HEK293 TRPC4beta/mu-opioid (AID 2636). As to conditions: DAMGO, Fluo4 calcium flux, at 10 µM; hits give high values.
Test [6] shares this target. In words: inhibitors of mouse TRPC4 channel, confirmation, cell-based, second round, Fluo4, HEK293 TRPC4beta/mu-opioid, 1 µM (AID 2637;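 active = calcium signal ratio cut to more than 3 SD under the fully stimulated control mean yet still positive, in both repeats and the primary screen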). As to conditions: Fluo4 calcium flux, DAMGO, at 1 µM; hits give high values.
Test [7] has the same target. In words: mouse TRPC4 channel activators, dose response, cell-based, HEK293 TRPC4/mu-opioid, Fluo-4 calcium (AID 434937;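 active = primary screen activator hit with a dose response curve and TRPC4 channel activation at any tested dose; inactive = no activation, no dose response, or not a primary hit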).
For test [8] the target is unchanged. In words: TRPC4 positive allosteric modulators, dose response, cell-based, HEK293 TRPC4/mu-opioid, Fluo-4 calcium, EC20 DAMGO (AID 434941;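 active = earlier screen potentiator hit that boosts the TRPC4 ion channel at some dose, with a dose response; inactive = no potentiation, no dose response, or not a prior hit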;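 note: calcium entry triggered by an EC20 dose of DAMGO at the co-expressed mu-opioid receptor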).
Test [9] has the same target. In words: mouse TRPC4 channel inhibitors, dose response, cell-based, HEK293 TRPC4/mu-opioid, Fluo-4 calcium (AID 434942;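 active = primary screen inhibitor hit that blocks the TRPC4 channel at some tested dose, yielding a dose curve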).
For test [10], the target named is Short transient receptor potential channel 6 (Mus musculus) (UniProt Q61143). In words: inhibition of mouse TRPC6 channel, confirmation, selectivity assay for TRPC4 inhibitor project, cell-based, HEK293, membrane potential dye, duplicate (AID 434948;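 active = active in primary screen and both duplicates, each dropping signal beyond three positive-control SD with fluorescence still positive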). The settings on record: HEK293 TRPC6, membrane potential dye fluorescence, at 10 µM, stimulated with maximal-effect acetylcholine; hits give high values.

For test [11] the target is unchanged. Put plainly: activation of mouse TRPC6 channel, confirmation, selectivity assay for TRPC4 activator project, cell-based, HEK293, membrane potential dye, duplicate (AID 434950;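 active = membrane potential signal rise above negative control mean plus 3 SD in both duplicates, also active in the earlier TRPC4 screen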). As to conditions: HEK293 TRPC6, membrane potential fluorescence, at 10 µM; hits give high values.
Test [12] has the same target. In words: TRPC6 potentiation by TRPC4 potentiator hits, confirmation, selectivity assay for TRPC4 potentiator project, HEK293 cells, membrane potential dye, duplicate (AID 434952;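 active = compound raising the membrane signal above positive-control mean plus 3 SD in both repeats, and a primary screen hit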). As to conditions: HEK293 TRPC6, membrane potential dye fluorescence, at 10 µM, maximal acetylcholine added after compound; hits give high values.
Test [13] deals with Short transient receptor potential channel 4 (Mus musculus) (UniProt Q9QUQ5). In words: calcium flux activators in TRPC4/5HT1a cells, counter-screen for TRPC4 activator project, cell-based, second counter screen, HEK293 TRPC4/5HT1a, Fluo-4 (AID 434977;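 active = calcium signal rise above buffer-control mean plus 5 SD in both duplicates, and also a hit in the primary screen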). As to conditions: Fluo-4 calcium flux, at 10 µM; hits give high values.
Test [14] is described as follows: calcium flux inhibitors in TRPC4/5HT1a cells, confirmation, counter-screen for TRPC4 inhibitor project, cell-based, second counter screen, HEK293 TRPC4/5HT1a, Fluo-4 (AID 434978;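 active = primary screen active whose calcium signal fell more than 3 SD beyond the full-serotonin control mean in both duplicate plates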;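 for outcome: serotonin given first at submaximal then at maximal dose after compound preincubation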). The settings on record: Fluo-4 calcium flux, at 10 µM, serotonin added to trigger calcium flux; hits give high values.
Test [15] relates to TRPC4 (mouse), co-expressed with 5HT1a in HEK293. Put plainly: calcium flux potentiators in TRPC4/5HT1a cells, confirmation, counter-screen for TRPC4 potentiator project, cell-based, second counter screen, HEK293 TRPC4/5HT1a, Fluo-4 (AID 434979;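 active = signal rise over 3 SD above mean of control wells given weak agonist, in both repeats and first screen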). The settings on record: Fluo-4 calcium flux, at 10 µM, serotonin added at its EC20 dose; hits give high values.
Test [16] can be described thus: calcium flux activation in mu-opioid HEK293 cells, confirmation, counter-screen for TRPC4 activator project, cell-based, HEK293 mu-opioid receptor line (AID 449723;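 active = hit in primary screen, with calcium signal over 5 SD above buffer well mean in both duplicates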;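 note: counter screen cells carry the mu-opioid receptor alone and lack TRPC4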). As to conditions: Fluo-4 calcium fluorescence, at 10 µM; hits give high values.
Test [17] is described as follows: calcium flux enhancement in mu-opioid HEK293 cells, confirmation, counter-screen for TRPC4 allosteric potentiator project, cell-based, HEK293 mu-opioid receptor line (AID 449724;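 active = calcium signal rise more than 3 SD above the low-dose agonist control mean, in both duplicate plates and the primary screen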;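 note: HEK293 cells carrying mu-opioid receptor only with no TRPC4 channel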). The settings on record: Fluo-4 calcium flux, at 10 µM, compound added before EC20 DAMGO stimulus; hits give high values.

For part of these data: Measured potencies and affinities stand elsewhere. Active and inactive are the calls of the source.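 Rule for the calls, unless noted: active = calcium signal cut by more than 3 SD below the full-agonist control yet still positive, in both repeats and the earlier primary screen; inactive = the rest.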

Short transient receptor potential channel 6 (Mus musculus), sequence (Q61143 whole entry, looked up): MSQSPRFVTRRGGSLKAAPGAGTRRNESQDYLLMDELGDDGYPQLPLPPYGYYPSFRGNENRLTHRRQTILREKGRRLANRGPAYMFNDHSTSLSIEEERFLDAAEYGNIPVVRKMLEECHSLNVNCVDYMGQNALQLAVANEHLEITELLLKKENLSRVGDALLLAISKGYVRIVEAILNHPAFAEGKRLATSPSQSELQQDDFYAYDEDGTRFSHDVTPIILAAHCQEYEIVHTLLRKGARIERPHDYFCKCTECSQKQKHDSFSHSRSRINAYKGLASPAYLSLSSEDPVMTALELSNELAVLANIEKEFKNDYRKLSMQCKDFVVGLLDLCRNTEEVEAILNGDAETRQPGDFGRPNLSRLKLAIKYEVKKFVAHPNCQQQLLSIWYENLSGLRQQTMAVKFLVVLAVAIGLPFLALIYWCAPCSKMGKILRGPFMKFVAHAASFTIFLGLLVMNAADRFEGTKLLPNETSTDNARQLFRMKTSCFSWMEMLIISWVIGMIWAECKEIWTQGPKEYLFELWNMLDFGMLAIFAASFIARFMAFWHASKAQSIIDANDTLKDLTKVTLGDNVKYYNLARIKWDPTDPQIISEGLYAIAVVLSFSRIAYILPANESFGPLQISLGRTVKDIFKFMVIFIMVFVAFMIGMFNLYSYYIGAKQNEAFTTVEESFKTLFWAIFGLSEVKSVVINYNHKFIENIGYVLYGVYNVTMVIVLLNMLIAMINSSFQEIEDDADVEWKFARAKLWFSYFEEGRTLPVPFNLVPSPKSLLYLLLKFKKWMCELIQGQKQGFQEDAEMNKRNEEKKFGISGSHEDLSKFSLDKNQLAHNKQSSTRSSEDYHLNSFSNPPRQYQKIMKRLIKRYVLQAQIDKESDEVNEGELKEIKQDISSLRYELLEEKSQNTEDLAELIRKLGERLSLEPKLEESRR
Short transient receptor potential channel 4 (Mus musculus), sequence (Q9QUQ5 whole entry, looked up): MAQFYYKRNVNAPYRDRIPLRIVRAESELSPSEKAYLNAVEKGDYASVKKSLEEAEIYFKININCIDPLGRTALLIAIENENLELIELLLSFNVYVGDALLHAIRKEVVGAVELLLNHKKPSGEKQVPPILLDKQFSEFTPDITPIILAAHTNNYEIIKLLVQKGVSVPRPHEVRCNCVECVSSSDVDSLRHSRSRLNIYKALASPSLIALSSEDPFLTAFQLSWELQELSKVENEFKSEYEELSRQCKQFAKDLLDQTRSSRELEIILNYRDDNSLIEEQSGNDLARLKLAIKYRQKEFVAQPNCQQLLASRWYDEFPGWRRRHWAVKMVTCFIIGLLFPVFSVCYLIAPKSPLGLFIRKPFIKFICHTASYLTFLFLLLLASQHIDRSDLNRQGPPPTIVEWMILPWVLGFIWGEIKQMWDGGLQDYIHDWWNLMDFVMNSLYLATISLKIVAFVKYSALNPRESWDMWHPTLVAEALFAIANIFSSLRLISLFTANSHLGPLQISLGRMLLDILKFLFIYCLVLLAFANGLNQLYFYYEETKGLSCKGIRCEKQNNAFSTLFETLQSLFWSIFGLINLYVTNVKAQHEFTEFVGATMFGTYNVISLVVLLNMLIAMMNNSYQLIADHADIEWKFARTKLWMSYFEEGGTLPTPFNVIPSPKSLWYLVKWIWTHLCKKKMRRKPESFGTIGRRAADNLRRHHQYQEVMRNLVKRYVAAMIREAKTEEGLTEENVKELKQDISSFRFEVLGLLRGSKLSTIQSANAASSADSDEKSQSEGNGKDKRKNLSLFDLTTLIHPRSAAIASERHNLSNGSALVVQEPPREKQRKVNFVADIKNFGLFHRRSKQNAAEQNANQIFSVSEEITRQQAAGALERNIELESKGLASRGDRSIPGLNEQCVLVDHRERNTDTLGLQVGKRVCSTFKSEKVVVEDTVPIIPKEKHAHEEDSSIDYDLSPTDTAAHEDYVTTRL

Consider `NCC(c1ccc(Cl)cc1Cl)c1c[nH]c2ccccc12` (stereo not given), for which the result in test [1], in test [2], in [3], in test [4], in test [5] and in test [6] was inactive. Moreover, the outcome in test [7], in test [8], in test [9], in test [10], in [11] and in test [12] was inactive. Also, the result in test [13], in test [14], in test [16] and in [17] was inactive. For the same compound, the potentiation in test [15] is 18.9% (active).
For `C=CCn1c(SCCN2CCCCC2)nc2c1c(=O)[nH]c(=O)n2C`, the outcome in test [1], in test [2], in [5], in [6], in test [7] and in [8] was inactive. Moreover, the outcome in test [9], in test [10], in test [11], in test [12], in test [13] and in [14] was inactive. Besides, the outcome in test [16] and in test [17] was inactive. In addition, the potentiation was 27% (active) in [3], 16% (active) in [4] and 20% (active) in test [15].
Regarding `O=C(O)c1ccc(NC(=O)c2cn(-c3ccccc3)nc2-c2ccc(Br)cc2)cc1`, the outcome in [1], in [2], in [3], in [4], in [5] and in test [6] was inactive. For the same compound, the result in test [7], in test [8], in [9], in test [10], in test [11] and in test [12] was inactive. Also, the result in test [13], in [14], in test [15], in [16] and in test [17] was inactive.
With `COc1ccc(NS(=O)(=O)c2csc(C(N)=O)c2)cc1OC`, the outcome in test [1], in [2], in test [3], in test [4], in [5] and in test [6] was inactive. The outcome in [7], in test [8], in [9], in test [10], in test [11] and in [12] was inactive. Besides, the outcome in test [13], in [14], in [16] and in test [17] was inactive. For the same compound, in test [15], the potentiation is 12.9% (active).
`N#Cc1ccc(OCC(O)CN2CCN(c3ncc(C(F)(F)F)cc3Cl)CC2)cc1` (stereo not given): the outcome in test [1], in test [2], in [4], in test [5], in [6] and in test [7] was inactive. Also, the outcome in test [8], in [9], in test [10], in test [11], in test [12] and in [13] was inactive. Also, the result in [14], in [16] and in test [17] was inactive. Further, the potentiation in [3] was 8% (active); in test [15], 12.6% (active).
On to `COc1ccccc1CNCc1cc(Br)ccc1OC`, for which the outcome in [1], in [2], in test [3], in test [4], in test [5] and in [6] was inactive. Further, the result in test [7], in [8], in test [9], in test [10], in [11] and in [12] was inactive. Also, the result in test [13], in test [14], in test [15], in test [16] and in [17] was inactive.
For `O=C(COc1ccc(Br)cc1Cl)c1ccc[nH]1`, the outcome in [1], in test [2], in [3], in test [4], in test [6] and in [7] was inactive. The outcome in test [8], in test [9], in [10], in test [11], in test [12] and in test [13] was inactive. In addition, the result in [15], in test [16] and in [17] was inactive. In addition, the inhibition (in general, the share of the control response that was lost under treatment) is 89% (active) in test [5] and 43.7% (active) in test [14].
For `COc1ccc(N2CCN(C3CCCCC3NS(=O)(=O)c3ccc(Cl)cc3)CC2)cc1` (stereo not given), the result in test [1], in test [2], in [3], in test [4], in [5] and in test [6] was inactive. Further, the result in test [7], in [8], in test [9], in [10], in [11] and in test [12] was inactive. Besides, the outcome in test [13], in test [14], in test [16] and in test [17] was inactive. Moreover, the potentiation in [15] is 10.1% (active).
Turning to `C/C(=N\N1CCN(C)CC1)c1ccc(Cl)c(Cl)c1`, the result in test [1], in test [2], in [3], in test [4], in test [5] and in test [6] was inactive. The outcome in [7], in test [8], in [9], in [10], in [11] and in [12] was inactive. Further, the outcome in [13], in test [14], in [16] and in [17] was inactive. Besides, the potentiation in test [15] was 13.3% (active).
As to `CCOc1ccc(CN(C)CC(=O)NNC(=O)c2ccc(Cl)cc2)cc1OC`, the outcome in test [1], in test [2], in [5], in test [6], in test [7] and in test [8] was inactive. Besides, the result in test [9], in test [10], in test [11], in test [12], in test [13] and in test [14] was inactive. Besides, the outcome in test [16] and in test [17] was inactive. Besides, the potentiation was 41% (active) in [3], 22% (active) in [4] and 11% (active) in test [15].
For the compound `CC1CCN(CCCCOc2ccc([N+](=O)[O-])cc2)CC1`, the result in test [1], in test [2], in [3], in [4], in test [5] and in test [6] was inactive. For the same compound, the result in [7], in [8], in test [9], in test [10], in test [11] and in test [12] was inactive. For the same compound, the outcome in test [13], in test [14], in test [15], in test [16] and in test [17] was inactive.
For the compound `CCCCN(C)CCNC(=S)Nc1ccc2nc(N3CCN(CC)CC3)cc(C)c2c1`, the outcome in test [1], in test [2], in test [4], in test [5], in test [6] and in test [7] was inactive. Also, the result in test [8], in test [9], in test [10], in test [11], in test [12] and in test [13] was inactive. Also, the outcome in test [14], in test [16] and in test [17] was inactive. Moreover, the potentiation in test [3] is 11% (active); in [15] it was 18% (active).
Turning to `CCC(=O)c1cc2c(C)cc(=O)oc2c(C)c1OC(=O)C(C)C`, the outcome in test [1], in [2], in [3], in [4], in [6] and in test [7] was inactive. Also, the outcome in [8], in test [9], in test [10], in [11], in test [12] and in test [13] was inactive. Moreover, the result in test [15], in [16] and in [17] was inactive. Further, the inhibition in test [5] was 85% (active); in test [14] it was 12.2% (active).
On to `Cc1ccc(/C=N/NC(=S)NC2CCCCC2)o1`, for which the outcome in test [1], in test [2], in [3], in [5], in [6] and in [7] was inactive. The result in test [8], in test [9], in test [10], in test [11], in test [12] and in test [13] was inactive. The outcome in test [14], in test [16] and in test [17] was inactive. The values for the potentiation in test [4] and in [15] were 66% (active) and 85.1% (active), respectively.
Consider `CC(Oc1ccc(Cl)cc1Cl)C(=O)N(C)c1ccccc1` (stereo not given), for which the outcome in test [1], in [2], in test [3], in [4], in test [5] and in test [6] was inactive. Moreover, the outcome in test [7], in test [8], in test [9], in test [10], in test [11] and in test [12] was inactive. Further, the result in test [13], in [14], in test [15], in test [16] and in test [17] was inactive.

The record behind these values is PubChem BioAssay.
